Screening data (PubChem)
In the library only some 1% were active in any assay of this set; here they are far more common.
Mtb BioA inh: BioA (M. tuberculosis) enzyme inhibition; inhibition, % at 9.99 µM; actives 0.096% (n = 360,000); purified M. tuberculosis BioA enzyme, plate reader; AID 602481; in the data active = inhibition above about 40%
MazF activator: activators of E. coli MazEF toxin-antitoxin RNase; P0AE70; FAM/BHQ RNA-DNA oligo cleavage fluorescence, 5 h; activation, % at 20 µM; actives 0.32% (n = 350,000); in the data active = activation above about 50%
TcdB GH inh: blocks C. difficile toxin B glycohydrolase activity. P18177. TcdB glycohydrolase enzymatic assay, plate reader. inhibition, % at 9.99 µM. actives 0.24% (n = 350,000). AID 652162; in the data active = inhibition above about 10%
DUSP3 inh: inhibitors of human VHR1 phosphatase (DUSP3); P51452; recombinant VHR phosphatase, pNPP absorbance; inhibition, % at 13.3 µM; actives 0.52% (n = 290,000); AID 1654; in the data active = inhibition above about 50%
FadD28 FP inh: inhibitors of Mycobacterium tuberculosis FadD28 bisubstrate binding. FadD28 bisubstrate probe binding, fluorescence polarization. inhibition, % at 12.5 µM. actives 0.22% (n = 360,000). AID 588549; in the data active = inhibition above about 8.5%, passing the limit was not always enough
Y pestis TopoI: inhibitors of Yersinia pestis topoisomerase I; Y. pestis Topo-I cleavage product accumulation, plate reader; activity, % at 10 µM; actives 0.064% (n = 360,000); AID 504884; in the data active = activity above about 50%, passing the limit was not always enough
The depositor's hits bear a star; ! = repeats disagree.

`O=C(NCCc1ccc(Cl)cc1)C1CCN(S(=O)(=O)c2ccc(Br)s2)CC1` gave MazF activator 14.0, TcdB GH inh 15.7*, DUSP3 inh -18.3, FadD28 FP inh -6.6 and Y pestis TopoI -4.8.
`O=C(CCCc1c[nH]c2ccccc12)NCC1COc2ccccc2O1` (stereo not given) gave MazF activator 6.8, TcdB GH inh -1.1, DUSP3 inh 51.9*, FadD28 FP inh -1.0 and Y pestis TopoI 1.3.
Screening COc1c2ccoc2c(OCC=C(C)C)c2oc(=O)ccc12 returned Mtb BioA inh 0.0, MazF activator -1.7, TcdB GH inh -0.6, DUSP3 inh 3.9, FadD28 FP inh 1.9 and Y pestis TopoI 4.1.
For CC(Sc1nc(N)cc(=O)[nH]1)C(=O)NCC(=O)Nc1ccc(F)c(F)c1F (stereo not given) the results were Mtb BioA inh -2.3, MazF activator 4.5, TcdB GH inh 10.7*, FadD28 FP inh -1.1 and Y pestis TopoI 3.3.
`O=C(COC(=O)c1cccc(NS(=O)(=O)c2ccc(F)c(F)c2)c1)NC(=O)NC1CCCCC1` gave Mtb BioA inh 1.8, MazF activator -14.5, DUSP3 inh 2.6, FadD28 FP inh 31.7* and Y pestis TopoI 6.7.
Cc1cc(NC(=O)CSc2nnc(CNC(=O)c3c(F)cccc3F)o2)no1 was read as Mtb BioA inh -0.9, MazF activator -1.9, TcdB GH inh 0.8, DUSP3 inh 52.8*, FadD28 FP inh -3.6 and Y pestis TopoI 11.7.
`COc1ccc(-c2cc(=O)oc3c(C)c(OC(=O)c4cccs4)ccc23)cc1` gave MazF activator 109.5*, TcdB GH inh 0.4, DUSP3 inh -1.6, FadD28 FP inh -0.8 and Y pestis TopoI 12.0.
CCN(CC)c1ccc(C=Nc2ccc(N(C)C)cc2)c(O)c1 was read as MazF activator 532.4*, DUSP3 inh 34.6, FadD28 FP inh -2.1 and Y pestis TopoI -9.3.
For Cc1ccc(C(=O)Oc2oc(-c3ccco3)nc2C=Nc2ccc(Cl)cc2)cc1 the results were MazF activator -35.6, DUSP3 inh 6.8, FadD28 FP inh 2.2 and Y pestis TopoI 21.4.
For S=C(NCCN1CCOCC1)Nc1ccc(Nc2ccccc2)cc1 the results were Mtb BioA inh 2.5, MazF activator -2.9, TcdB GH inh 31.4*, DUSP3 inh 48.8, FadD28 FP inh 1.1 and Y pestis TopoI 2.6.
Screening CC(=O)N1CCN(c2ccc(S(=O)(=O)N3CCCCC3)cc2[N+](=O)[O-])CC1 returned Mtb BioA inh 3.1, MazF activator -3.1, TcdB GH inh 1.2, FadD28 FP inh -1.2 and Y pestis TopoI 8.3.
For COc1ccc(S(=O)(=O)N(C)CC(=O)N2CCCC2)cc1OC the results were Mtb BioA inh 0.3, MazF activator 5.7, TcdB GH inh 0.7, DUSP3 inh 53.3*, FadD28 FP inh -2.1 and Y pestis TopoI -0.5.
`O=C(Nc1ccc(N2CCOCC2)c(Cl)c1)c1ccc(Cl)cc1` gave Mtb BioA inh 2.6, MazF activator 8.2, TcdB GH inh 22.1*, DUSP3 inh 4.0, FadD28 FP inh -0.6 and Y pestis TopoI 1.0.
Screening N#Cc1ccc(COC(=O)c2cccnc2Cl)cc1 returned Mtb BioA inh -1.1, MazF activator 5.8, TcdB GH inh 2.1, DUSP3 inh 59.1* and Y pestis TopoI 3.1.
`CCN1CCN(CCCNC(=O)c2ccc3c(c2)NC(=O)c2ccccc2S3)CC1` gave Mtb BioA inh -0.8, MazF activator 7.7, TcdB GH inh 0.6, DUSP3 inh 27.8, FadD28 FP inh -4.7 and Y pestis TopoI -7.4.
For Cc1ccc(CS(=O)(=O)CCC(=O)NCCCN2CCCC2)cc1 the results were Mtb BioA inh -1.9, MazF activator 1.6, DUSP3 inh 51.0*, FadD28 FP inh -2.0 and Y pestis TopoI -2.8.
Cc1[nH]c2ccccc2c1CC#N was read as Mtb BioA inh 1.0, MazF activator 5.0, TcdB GH inh 0.6, DUSP3 inh -7.8, FadD28 FP inh -1.2 and Y pestis TopoI -0.3.
Screening COc1ccccc1Nc1nc2c(C)cccc2cc1C#N returned Mtb BioA inh -2.0, MazF activator 97.8*, DUSP3 inh 20.8, FadD28 FP inh 0.5 and Y pestis TopoI 5.8.
For COc1ccc(/C=N/Nc2ncc(Br)cn2)c(OC)c1 the results were MazF activator -4.8, TcdB GH inh 0.3, DUSP3 inh 87.8*, FadD28 FP inh -0.7 and Y pestis TopoI -5.5.
`CCCC(=O)Nc1ccc2c(c1)C(=O)N(C)C[C@H](OC)[C@@H](C)CN(Cc1cncnc1)[C@@H](C)CO2` gave Mtb BioA inh 1.0.
`COC1CCN(C(=O)c2ccc(OC3CCN(CCc4ccccc4)CC3)cc2)CC1` gave Mtb BioA inh 9.1, MazF activator 5.6, TcdB GH inh 0.0, DUSP3 inh 30.5, FadD28 FP inh -0.6 and Y pestis TopoI 18.3.
Screening C[C@H]1CN([C@@H](C)CO)C(=O)c2cc(C#Cc3ccncc3)cnc2O[C@@H]1CN(C)C(=O)c1ccccc1F returned Mtb BioA inh 5.5 and TcdB GH inh -1.1.
For NS(=O)(=O)c1ccc(CCNc2nc3c(-c4cccc(F)c4)nnn3c3ccccc23)cc1 the results were Mtb BioA inh -0.1, MazF activator 109.1*, DUSP3 inh 8.8, FadD28 FP inh -4.5 and Y pestis TopoI -3.4.
For Oc1cc2c(cc1O)C1c3ccc(O)c(O)c3OCC1(O)C2 (stereo not given) the results were Mtb BioA inh -0.2, MazF activator 263.9*, TcdB GH inh -32.8, DUSP3 inh 21.1, FadD28 FP inh 0.6 and Y pestis TopoI 1.0.
Screening O=c1oc(/C=C/c2ccco2)nc2sc3c(c12)CCC3 returned Mtb BioA inh -1.5, MazF activator 141.1*, DUSP3 inh 18.9, FadD28 FP inh 2.5 and Y pestis TopoI -2.4.
CCn1cc(CNC(=O)CSc2nc(-c3ccc(OC)c(OC)c3)cc(C(F)(F)F)n2)c(C)n1 was read as MazF activator -1.4, TcdB GH inh 0.9, DUSP3 inh 51.3*, FadD28 FP inh -1.5 and Y pestis TopoI -4.8.
COc1ccc(Cc2nnc(SCc3nc4ccccc4c(=O)[nH]3)o2)cc1 was read as Mtb BioA inh -2.2, MazF activator 21.2, TcdB GH inh -0.1, DUSP3 inh 9.7, FadD28 FP inh -1.3 and Y pestis TopoI -2.6.
`CCC1CCCCN1CCCNC(=O)c1nn(C)c2c1CS(=O)(=O)c1ccccc1-2` (stereo not given) gave Mtb BioA inh -1.6, MazF activator -1.4, TcdB GH inh -7.3, DUSP3 inh 7.1, FadD28 FP inh -1.9 and Y pestis TopoI -7.2.
